Each compound was assayed on LEGO organoid PTCC (PTEN-/-; TP53-/-; CDKN2A-/-; CDKN2B-/-) (assay: bioluminescence (viable cell) signal fold change after vs before treatment, normalised to DMSO (ratio); higher = more tumour cell growth / less inhibition). Conditions: 10 µM; treatment time 6 days.
Protocol: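 Luc2-labelled iPSC-derived glioblastoma-like organoids (LEGOs, genotypes PT = PTEN-/-;TP53-/-, PTCC = plus CDKN2A/B-/-, PTN = plus NF1-/-) were treated with 10 uM drug for 6 days (applied every other day) at 37 C. Bioluminescence imaging was done before treatment and 2 days after the last dose. BLI signals were normalised to the DMSO control on the same day and then to the pre-treatment signal (N=3).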
For `CCN(C)C(=O)Oc1cccc([C@H](C)N(C)C)c1.O=C(O)[C@H](O)[C@@H](O)C(=O)O` [Rivastigmine tartrate], the bioluminescence was 0.566.
In the case of `COc1ccc(C(CN(C)C)C2(O)CCCCC2)cc1.Cl` (configuration not stated) [Venlafaxine hydrochloride], the bioluminescence is reported as 0.737.
`Cc1n[nH]cc1-c1cc2[nH]c([C@@H]3CC4CCN3CC4)nc(=O)c2s1` [Simurosertib] gave a bioluminescence of 1.46.
For `CC(C)C[C@H]1C(=O)N2CCC[C@H]2[C@]2(O)O[C@](NC(=O)[C@@H]3C[C@@H]4c5cccc6[nH]cc(c56)C[C@H]4N(C)C3)(C(C)C)C(=O)N12.CC(C)[C@@]1(NC(=O)[C@@H]2C[C@@H]3c4cccc5[nH]cc(c45)C[C@H]3N(C)C2)O[C@@]2(O)[C@@H]3CCCN3C(=O)[C@H](Cc3ccccc3)N2C1=O.CC(C)[C@H]1C(=O)N2CCC[C@H]2[C@]2(O)O[C@](NC(=O)[C@@H]3C[C@@H]4c5cccc6[nH]cc(c56)C[C@H]4N(C)C3)(C(C)C)C(=O)N12.CCC(C)[C@H]1C(=O)N2CCC[C@H]2[C@]2(O)O[C@](NC(=O)[C@@H]3C[C@@H]4c5cccc6[nH]cc(c56)C[C@H]4N(C)C3)(C(C)C)C(=O)N12.CS(=O)(=O)O` [Dihydroergotoxine mesylate], the bioluminescence was 1.82.
`Cc1cccc([C@H](C)c2cnc[nH]2)c1C.Cl` [Dexmedetomidine HCl] gave a bioluminescence of 1.39.
With `CCOC(=O)c1cncn1[C@H](C)c1ccccc1` [Etomidate] the bioluminescence was 1.01.
`Cl.Cn1c(CCCC(=O)O)nc2cc(N(CCCl)CCCl)ccc21` [Bendamustine hydrochloride] was tested, and the bioluminescence was 0.752.
With `CN(C)C(=O)Oc1ccc[n+](C)c1.[Br-]` [Mestinon] the bioluminescence was 1.67.
With `CC(C)c1cccc(C(C)C)c1O` [Propofol] the bioluminescence was 0.675.
`CC[C@@H](C(N)=O)N1CCCC1=O` [Levetiracetam] gave a bioluminescence of 1.07.
`NCC(CC(=O)O)c1ccc(Cl)cc1` (configuration not stated) [Baclofen] was tested, and the bioluminescence was 0.877.
In the case of `CCC1(c2ccc(N)cc2)CCC(=O)NC1=O` (configuration not stated) [Aminoglutethimide], the bioluminescence is reported as 1.11.
`O=C(O)CCCc1ccc(N(CCCl)CCCl)cc1` [Chloroambucil] gave a bioluminescence of 1.06.
`COc1cc2c(cc1OC)[C@@H]1CC(=O)[C@@H](CC(C)C)CN1CC2.COc1cc2c(cc1OC)[C@H]1CC(=O)[C@H](CC(C)C)CN1CC2` [Tetrabenazine] gave a bioluminescence of 1.1.
`CCN(C)C(=O)Oc1cccc([C@H](C)N(C)C)c1` [Rivastigmine] showed a bioluminescence of 0.555.
`CN[C@@H]1C[C@H]2O[C@@](C)([C@@H]1OC)n1c3ccccc3c3c4c(c5c6ccccc6n2c5c31)C(=O)NC4` [Staurosporine] showed a bioluminescence of 0.
For `NCC1(CC(=O)O)CCCCC1` [Gabapentin], the bioluminescence was 1.26.
